In PubChem BioAssay one finds growth inhibition, inhibition and outcome data, which are given here for 21 compounds.

A number with no mark means an inactive call. For part of these data: Results with a measured potency or affinity are listed apart. Active and inactive are the calls of the source. Unless noted, no rule for the calls is given here.

The nature of test [1]: antimalarial activity against Dd2 strain (AID 2302;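 active = growth inhibition above 50% at the single 2 µM test dose, taken to imply half-maximal potency below 2 µM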;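 also: 0% = DMSO untreated growth and 100% = chloroquine plus artemisinin killed control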). The conditions noted are these: P. falciparum Dd2 in RBCs, LDH growth readout, 72 h; at 2 µM; active compounds read high.
A short description of test [2]: HepG2 cytotoxicity, primary screen, cytotoxicity control for P. falciparum antimalarial project, cell-based, ATP luminescence (AID 2303;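 active = inhibition above 50%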;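 also: 0% = DMSO wells and 100% = digitonin-killed cells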). The conditions noted are these: HepG2 viability, 24-48 h, at 10 µM, active compounds read high.
Test [3] addresses L-lactate dehydrogenase (Plasmodium falciparum (isolate CDC / Honduras)) (UniProt Q27743). In words: PfLDH activity inhibition – cell lysate, 3D7 strain, counter-screen for P. falciparum growth inhibition project (AID 2304).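 Also: 0% = vehicle and 100% = reference inhibitor.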 The conditions noted are these: P. falciparum 3D7 crude extract, LDH APAD/NBT absorbance; at 2 µM; active compounds read high.
The nature of test [4]: inhibition of 3D7 malaria parasite growth – strain 3D7 (AID 2306).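 Also: 0% = DMSO wells and 100% = chloroquine plus artemisinin control wells.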 Particulars: P. falciparum 3D7 erythrocytic growth, LDH absorbance, 72 h; at 2 µM; active compounds read high.
The target in test [5] is Calcium-dependent protein kinase 1 (Plasmodium falciparum (isolate 3D7)) (UniProt P62344). In words: PfCDPK1 kinase inhibitors, biochemical, TCAMS library (AID 1159585; cut-off not given, nearly all actives have IC50 up to about 0.98 µM;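 also: inhibitors leave more ATP so luminescence rises with inhibition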). Particulars: recombinant PfCDPK1, Kinase-Glo ATP depletion luminescence. For orientation: Kinase-Glo measures the ATP left after a reaction by luminescence.
The target in test [6] is Plasmodium falciparum protein kinase 6 (PK6, PF3D7_1337100) (UniProt Q8IDW1). In words: PfPK6 kinase inhibitors, biochemical, TCAMS library (AID 1159586). The conditions noted are these: recombinant PfPK6, Kinase-Glo ATP depletion luminescence.
Test [7] deals with Protein kinase 7 (PK7), Plasmodium falciparum 3D7 (PF3D7_0213400) (UniProt Q7YTF7). In words: inhibition of Plasmodium PK7 catalytic activity – biochemical, TCAMS antimalarial set, Kinase-Glo luminescence (AID 1159587). The conditions noted are these: recombinant PfPK7, Kinase-Glo ATP depletion luminescence.
In test [8] the target is Calcium-dependent protein kinase 4 (Plasmodium falciparum (isolate 3D7)) (UniProt Q8IBS5). In words: PfCDPK4 kinase inhibitors, biochemical, TCAMS library (AID 1159588; cut-off not given, nearly all actives have IC50 up to about 0.91 µM). The conditions noted are these: recombinant PfCDPK4, Kinase-Glo ATP depletion luminescence.
Calcium-dependent protein kinase 4 (Plasmodium falciparum (isolate 3D7)), sequence (Q8IBS5 whole entry, looked up): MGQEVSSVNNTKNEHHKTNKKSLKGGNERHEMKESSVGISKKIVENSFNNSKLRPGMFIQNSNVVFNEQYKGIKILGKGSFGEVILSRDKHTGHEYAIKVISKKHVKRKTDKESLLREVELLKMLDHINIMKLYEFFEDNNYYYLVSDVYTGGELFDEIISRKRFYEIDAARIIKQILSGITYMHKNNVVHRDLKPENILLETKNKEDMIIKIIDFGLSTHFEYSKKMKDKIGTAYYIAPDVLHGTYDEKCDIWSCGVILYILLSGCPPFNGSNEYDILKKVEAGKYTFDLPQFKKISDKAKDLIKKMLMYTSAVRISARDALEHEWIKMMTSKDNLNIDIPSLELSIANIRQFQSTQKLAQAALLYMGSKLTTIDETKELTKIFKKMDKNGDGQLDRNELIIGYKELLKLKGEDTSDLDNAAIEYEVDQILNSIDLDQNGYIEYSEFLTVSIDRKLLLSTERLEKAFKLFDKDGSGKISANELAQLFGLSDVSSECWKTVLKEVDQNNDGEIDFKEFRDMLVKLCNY

Plasmodium falciparum protein kinase 6 (PK6, PF3D7_1337100), sequence (Q8IDW1 1-305): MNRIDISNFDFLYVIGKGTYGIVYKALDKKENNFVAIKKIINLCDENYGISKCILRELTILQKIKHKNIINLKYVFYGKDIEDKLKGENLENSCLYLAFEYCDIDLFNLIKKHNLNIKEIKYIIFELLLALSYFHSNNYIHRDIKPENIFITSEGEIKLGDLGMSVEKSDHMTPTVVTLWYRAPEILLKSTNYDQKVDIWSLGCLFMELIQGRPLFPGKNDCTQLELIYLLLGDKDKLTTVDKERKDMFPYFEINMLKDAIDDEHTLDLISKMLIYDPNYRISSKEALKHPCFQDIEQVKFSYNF
L-lactate dehydrogenase (Plasmodium falciparum (isolate CDC / Honduras)), sequence (Q27743 whole entry, looked up): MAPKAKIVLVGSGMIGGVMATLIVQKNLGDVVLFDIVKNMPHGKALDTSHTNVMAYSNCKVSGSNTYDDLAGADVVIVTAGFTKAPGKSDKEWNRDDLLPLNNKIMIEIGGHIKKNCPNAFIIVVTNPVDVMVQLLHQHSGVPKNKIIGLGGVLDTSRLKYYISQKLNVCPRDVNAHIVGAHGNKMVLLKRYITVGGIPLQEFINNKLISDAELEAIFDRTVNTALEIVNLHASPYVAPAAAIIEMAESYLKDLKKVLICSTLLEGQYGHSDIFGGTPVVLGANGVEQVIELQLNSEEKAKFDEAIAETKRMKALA
Calcium-dependent protein kinase 1 (Plasmodium falciparum (isolate 3D7)), sequence (P62344 whole entry, looked up): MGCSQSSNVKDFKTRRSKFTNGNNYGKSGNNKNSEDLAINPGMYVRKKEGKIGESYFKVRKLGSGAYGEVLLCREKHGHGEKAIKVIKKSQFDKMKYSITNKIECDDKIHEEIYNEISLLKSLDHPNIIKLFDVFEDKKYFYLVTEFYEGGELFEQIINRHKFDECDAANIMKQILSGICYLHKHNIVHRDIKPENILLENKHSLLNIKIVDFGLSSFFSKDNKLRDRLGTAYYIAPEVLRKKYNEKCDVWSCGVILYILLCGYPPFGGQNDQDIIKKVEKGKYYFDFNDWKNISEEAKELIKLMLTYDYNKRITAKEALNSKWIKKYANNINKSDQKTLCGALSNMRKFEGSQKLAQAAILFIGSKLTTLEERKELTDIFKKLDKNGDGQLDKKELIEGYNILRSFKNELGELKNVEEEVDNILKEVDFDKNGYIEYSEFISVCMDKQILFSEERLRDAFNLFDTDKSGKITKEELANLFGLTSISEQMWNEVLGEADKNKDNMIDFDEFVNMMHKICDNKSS
Protein kinase 7 (PK7), Plasmodium falciparum 3D7 (PF3D7_0213400), sequence (Q7YTF7 1-343): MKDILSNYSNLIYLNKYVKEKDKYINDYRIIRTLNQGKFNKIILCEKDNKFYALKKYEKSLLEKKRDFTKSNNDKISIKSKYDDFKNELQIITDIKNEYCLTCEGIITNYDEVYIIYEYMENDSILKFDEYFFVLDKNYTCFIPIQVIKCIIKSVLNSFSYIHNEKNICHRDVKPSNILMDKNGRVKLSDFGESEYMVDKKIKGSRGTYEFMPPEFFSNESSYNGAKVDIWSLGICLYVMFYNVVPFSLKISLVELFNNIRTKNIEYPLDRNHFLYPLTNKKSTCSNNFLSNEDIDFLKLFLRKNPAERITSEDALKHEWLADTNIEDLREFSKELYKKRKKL

`CCCN1CCC=C(c2cccc(Nc3nccc(Nc4cc(OC)ccc4C)n3)c2)C1`: the figures for the growth inhibition in test [1] and in test [4] were 35% and 88% (active), respectively. Further, the inhibition (as a rule, the change of the read-out against control, counted positive when it falls) was 15% in test [2] and -1% in test [3]. The result in test [5], in test [6], in test [7] and in test [8] was inactive.

As to `COc1ccc(-c2ccc(NC(=O)c3cccc(Cl)c3)cc2)cc1CN1CCN(C)CC1`, the figures for the growth inhibition in test [1] and in test [4] were 33% and 90% (active), respectively. The inhibition was 42% in test [2] and -2% in test [3]. Also, the outcome in test [5], in test [6], in test [7] and in test [8] was inactive.

Take `CN(CCN1CCCC1)c1nc2ccc(-n3cnc4cc(-c5ccc(Cl)cc5)sc4c3=O)cc2[nH]1`: the growth inhibition in test [1] was 15%; in test [4], 93% (active). The inhibition in test [2] is 76% (active); in test [3] it was 3%. For the same compound, the outcome in test [5], in test [6], in test [7] and in test [8] was inactive.

As for `CC(C)COc1ccc(Cl)cc1Cc1nc(-c2nc3ccc(CN4CCCC4)cc3[nH]2)co1`, the growth inhibition in test [1] is 66% (active); in test [4] it was 101% (active). Besides, the inhibition is 50% (active) in test [2] and -1% in test [3]. The outcome in test [5], in test [6], in test [7] and in test [8] was inactive.

Take `CN(C)c1ccc(-c2csc(C(=O)NCC3CCN(Cc4ccc(C(C)(C)C)cc4)C3)c2)cc1` (stereo not drawn): the growth inhibition is 64% (active) in test [1] and 97% (active) in test [4]. The inhibition in test [2] was 29%; in test [3], 0%. Also, the outcome in test [5], in test [6], in test [7] and in test [8] was inactive.

In the case of `O=C(NC1CCN(Cc2cccc(C(F)(F)F)c2)CC1)c1ccc(-c2cccc(C(F)(F)F)c2)s1`, the growth inhibition in test [1] was 54% (active); in test [4], 94% (active). In addition, the inhibition in test [2] is 36%; in test [3] it was -2%. Moreover, the result in test [5], in test [6], in test [7] and in test [8] was inactive.

`COc1cc(F)c2nccc([C@@H](O)CN3CC[C@H](NCc4ccc5c(n4)NC(=O)CS5)[C@H](F)C3)c2c1`: the growth inhibition in test [1] was 80% (active); in test [4], 87% (active). In addition, the inhibition in test [2] was 32%; in test [3], 5%. The outcome in test [5], in test [6], in test [7] and in test [8] was inactive.

Regarding `CC(=O)c1c(CC(=O)O)c2ccccc2n1O`, the growth inhibition in test [1] is -1%; in test [4], 98% (active). Besides, the results for the inhibition in test [2] and in test [3] were 16% and -3%, respectively. Also, the result in test [5], in test [6], in test [7] and in test [8] was inactive.

Consider `COCCNCc1nc(-c2ccc3c(Nc4ccc(Cl)cc4F)ccnc3c2)cs1`, for which the values for the growth inhibition in test [1] and in test [4] were 100% (active) and 101% (active), respectively. Further, the figures for the inhibition in test [2] and in test [3] were -4% and -1%, respectively. The outcome in test [5], in test [6], in test [7] and in test [8] was inactive.

In the case of `c1ccc(OCCCCN2CCCCC2)cc1`, the growth inhibition in test [1] was 1%; in test [4], 95% (active). For the same compound, the inhibition in test [2] was 2%; in test [3], -11%. Further, the result in test [5], in test [6], in test [7] and in test [8] was inactive.

On to `CCCCOc1cc2c(cc1OCC)C(C=Cc1ccc(Cl)cc1Cl)=NCC2`, for which the growth inhibition in test [1] is 95% (active); in test [4], 97% (active). In addition, the inhibition in test [2] is -2%; in test [3], -1%. The outcome in test [5], in test [6], in test [7] and in test [8] was inactive.

As to `CCOC(=O)c1cc2c(CCN3C(=O)c4ccccc4C3=O)cn(C)c2cc1-c1ccncc1`, the growth inhibition was 90% (active) in test [1] and 101% (active) in test [4]. In addition, the values for the inhibition in test [2] and in test [3] were 99% (active) and 2%, respectively. Also, the result in test [5], in test [6], in test [7] and in test [8] was inactive.

In the case of `COc1ccc(Cn2c(Nc3cccc(C(F)(F)F)c3)nc3cc(C(=O)NCCN4CCCC4)ccc32)cc1Cl`, the figures for the growth inhibition in test [1] and in test [4] were 54% (active) and 97% (active), respectively. Also, the inhibition is 11% in test [2] and 2% in test [3]. Also, the outcome in test [5], in test [6], in test [7] and in test [8] was inactive.

Consider `Oc1cccc(Nc2nc(NCc3ccccc3)c3ccccc3n2)c1`, for which the growth inhibition in test [1] is 99% (active); in test [4], 95% (active). The inhibition in test [2] was 21%; in test [3], -7%. Further, the outcome in test [5], in test [6], in test [7] and in test [8] was inactive.

As to `CC(C)Sc1nc(-c2ccccc2)nc2c1COC(C)(C)C2`, the growth inhibition in test [1] was 41%; in test [4], 98% (active). Besides, the inhibition was 2% in test [2] and -4% in test [3]. The outcome in test [5], in test [6], in test [7] and in test [8] was inactive.

With `O=C(Nc1ccc(C(=O)N2CCN(CCN3CCN(c4cccc(C(F)(F)F)c4)CC3)CC2)cc1)c1ccc(OC(F)(F)F)cc1`, the growth inhibition in test [1] was 25%; in test [4], 95% (active). Moreover, the figures for the inhibition in test [2] and in test [3] were 38% and 7%, respectively. Also, the outcome in test [5], in test [6], in test [7] and in test [8] was inactive.

As for `Cc1cc(C(F)(F)F)n2nc(C3CCN(Cc4cc(C)c(O)c(C)c4)C3)cc2n1` (stereo not drawn), the growth inhibition in test [1] is 99% (active); in test [4], 98% (active). Moreover, the inhibition in test [2] was 34%; in test [3] it was 0%. Besides, the result in test [5], in test [6], in test [7] and in test [8] was inactive.

Consider `Cc1[nH]c(C)c(-c2ccc(-c3ccc(OC(F)(F)F)cc3)nc2)c(=O)c1Br`, for which the growth inhibition in test [1] and in test [4] was 97% (active) in each case. The inhibition in test [2] was 26%; in test [3], 3%. In addition, the result in test [5], in test [6], in test [7] and in test [8] was inactive.

With `NS(=O)(=O)c1cncc(-c2ccc3nccc(-c4cn[nH]c4)c3n2)c1`, the growth inhibition is 100% (active) in test [1] and 99% (active) in test [4]. Further, the values for the inhibition in test [2] and in test [3] were 33% and -2%, respectively. Moreover, the outcome in test [5], in test [6], in test [7] and in test [8] was inactive.

With `Cc1cc2c(NC(=O)NC3CCN(Cc4ccc(Cl)c(Cl)c4)CC3)cccc2cn1`, the growth inhibition is 41% in test [1] and 100% (active) in test [4]. Moreover, the inhibition was 11% in test [2] and -2% in test [3]. For the same compound, the result in test [5], in test [6], in test [7] and in test [8] was inactive.

For the compound `CC(C)CCN1CCC(Oc2ccc(NC(=O)c3cccs3)cc2Cl)CC1`, the growth inhibition in test [1] was 96% (active); in test [4] it was 97% (active). Also, the results for the inhibition in test [2] and in test [3] were 31% and -6%, respectively. The outcome in test [5], in test [6], in test [7] and in test [8] was inactive.
